Data reported in PubChem BioAssay (EPA / NIEHS).
The source made the active and inactive calls. How the source made its calls: active means hit-call score of the fitted dose curve at least 0.9, where 1 is the maximum; inactive means score below 0.9.

Legend:
[1] = target: Transcription factor E2F1 (Homo sapiens) (UniProt Q01094); experiment: ATG_E2F_CIS: Attagene CIS-FACTORIAL HepG2 Assay for human E2F Transcription Factor 1 (AID 2282935); details: HepG2 Attagene cis-reporter, E2F reporter RNA transcripts; actives raise or lower the signal
In short: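 Gain or loss of reporter transcript, fitted against DMSO, reflects E2F1-driven transcription. Transiently transfected HepG2 dosed 24 h before RNA isolation. Quantified by fluorescent RT-PCR products separated by capillary electrophoresis.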

[2] = ATG_E_Box_CIS: Attagene CIS-FACTORIAL HepG2 Assay for human Enhancer Box (E-box) (AID 2282936); details: HepG2 E-box cis-reporter transcription, actives raise or lower the signal
In short: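 E-box-driven reporter transcripts measured in transiently transfected HepG2 after 24 h exposure: RNA reverse-transcribed, PCR-amplified, fluorescently labelled, digested and resolved by capillary electrophoresis. Gain or loss relative to DMSO.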

[3] = ATG_M_61_CIS: Attagene CIS-FACTORIAL HepG2 Assay for M61 Transcription Factor (Internal Marker) (AID 2282937); details: HepG2 Attagene CIS-FACTORIAL M61 internal marker reporter; actives raise or lower the signal
In short: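 Human liver HepG2, transient MRTU transfection (cis promoter elements), 24 h compound. Total RNA → oligo(dT) RT → PCR → FAM label → HpaI → CE. Internal background marker; bidirectional fitting, DMSO = baseline.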

[4] = ATG_M_19_CIS: Attagene CIS-FACTORIAL HepG2 Assay for M19 Transcription Factor (Internal Marker) (AID 2282939); details: HepG2 Attagene CIS-FACTORIAL M19 internal marker reporter; actives raise or lower the signal
In short: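 Signals come from fluorescence of labelled reporter-specific PCR fragments resolved by capillary electrophoresis, following 24 h treatment of HepG2 cells transfected with cis-promoter reporter units; activity was fitted in both directions relative to DMSO.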

[5] = ATG_ERE_CIS: Attagene CIS-FACTORIAL HepG2 Assay for Estrogen Response Element (ERE) (AID 2282940); details: HepG2 ERE cis-reporter, Attagene RNA transcript; actives raise or lower the signal
In short: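 Fluorescence of capillary-separated, FAM-labelled reporter cDNA fragments indicates reporter mRNA levels in HepG2 cells exposed to chemicals for 24 h. Transient transfection with cis-regulated units; data fitted in both directions against DMSO.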

[6] = ATG_Ets_CIS: Attagene CIS-FACTORIAL HepG2 Assay for human Erythroblast Transformation Specific (ETS) (AID 2282941); details: HepG2 ETS cis-reporter transcription, actives raise or lower the signal
In short: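 Endogenous transcription factor activity read as reporter mRNA via RT-PCR and capillary electrophoresis, with gain or loss fitted bidirectionally against DMSO. Human HepG2 liver cells, transiently transfected CIS reporter constructs, 24 h exposure.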

[7] = target: Hepatocyte nuclear factor 3-beta (Homo sapiens) (UniProt Q9Y261); experiment: ATG_FoxA2_CIS: Attagene CIS-FACTORIAL HepG2 Assay for human Forkhead box A2 (FOXA2) (AID 2282942); details: HepG2 cis-reporter transcription factor activity, 24 h; actives raise or lower the signal
In short: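 Transient MRTU transfection of HepG2 liver cells; 24 h treatment; total RNA → oligo(dT) RT → PCR → FAM primer extension → HpaI cut → CE. Bidirectional fit vs DMSO.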

[8] = ATG_FoxO_CIS: Attagene CIS-FACTORIAL HepG2 Assay for human Forkhead box O (FoxO) (AID 2282943); details: HepG2 Attagene cis-reporter, FoxO element, mRNA; actives raise or lower the signal
In short: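 Endogenous transcription factor activity read from multiplexed cis-promoter reporter transcripts in transiently transfected HepG2, 24 h after dosing. Reporter RNA measured via RT-PCR plus capillary electrophoresis of FAM-labeled products; gain or loss relative to DMSO.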

[9] = ATG_GATA_CIS: Attagene CIS-FACTORIAL HepG2 Assay for human GATA Binding Protein (AID 2282944); details: HepG2 GATA cis-element reporter, Attagene multiplex mRNA; actives raise or lower the signal
In short: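 After transfecting HepG2 cells with multiple cis-regulated reporter units, chemicals are dosed for 24 h; isolated RNA undergoes RT-PCR and fluorescent labeling before capillary electrophoresis, with activity expressed against DMSO.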

Measured: AC50

Chain of Hepatocyte nuclear factor 3-beta (Homo sapiens) (Q9Y261 whole entry, looked up): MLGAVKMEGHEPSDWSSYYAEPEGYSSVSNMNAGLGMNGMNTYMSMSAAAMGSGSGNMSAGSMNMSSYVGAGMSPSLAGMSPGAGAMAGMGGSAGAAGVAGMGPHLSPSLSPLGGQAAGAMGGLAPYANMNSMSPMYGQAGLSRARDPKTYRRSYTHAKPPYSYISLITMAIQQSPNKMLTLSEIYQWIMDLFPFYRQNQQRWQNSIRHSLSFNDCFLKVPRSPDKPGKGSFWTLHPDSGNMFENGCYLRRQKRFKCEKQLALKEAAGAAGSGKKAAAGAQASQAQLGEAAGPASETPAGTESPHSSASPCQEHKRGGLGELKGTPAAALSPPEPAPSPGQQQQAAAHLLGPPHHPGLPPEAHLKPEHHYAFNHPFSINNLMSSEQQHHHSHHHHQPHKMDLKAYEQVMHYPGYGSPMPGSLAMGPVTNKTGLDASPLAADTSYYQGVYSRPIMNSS
Chain of Transcription factor E2F1 (Homo sapiens) (Q01094 whole entry, looked up): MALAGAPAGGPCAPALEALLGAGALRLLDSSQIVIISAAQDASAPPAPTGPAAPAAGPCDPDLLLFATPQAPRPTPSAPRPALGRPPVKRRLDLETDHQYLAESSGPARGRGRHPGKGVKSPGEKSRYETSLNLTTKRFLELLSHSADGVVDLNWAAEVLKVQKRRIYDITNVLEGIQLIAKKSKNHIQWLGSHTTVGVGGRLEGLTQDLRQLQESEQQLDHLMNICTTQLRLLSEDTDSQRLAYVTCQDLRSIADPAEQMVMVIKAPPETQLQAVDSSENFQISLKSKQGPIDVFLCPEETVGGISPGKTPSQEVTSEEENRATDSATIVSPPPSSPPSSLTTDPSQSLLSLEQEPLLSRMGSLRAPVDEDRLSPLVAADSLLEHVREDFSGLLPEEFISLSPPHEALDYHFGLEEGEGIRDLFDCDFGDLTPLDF

O=S(=O)(O)c1ccc2ccccc2c1
inactive: [1] | [2] | [3] | [4] | [5] | [6] | [7] | [8] | [9]

CC(C)=CCCC(C)CCOC(=O)C(C)C (stereo not given)
inactive: [1] | [2] | [3] | [4] | [6] | [7] | [8] | [9]

FC(F)(F)C(F)(F)C(F)(F)C(F)(F)C(F)(F)C(F)(F)CCS
inactive: [1] | [2] | [3] | [4] | [6] | [7] | [8] | [9]

CCCCOCCOCCOC(=O)CCCCC(=O)OCCOCCOCCCC
inactive: [1] | [2] | [3] | [4] | [5] | [6] | [7] | [8] | [9]

CCCCOc1ccc(N)cc1
inactive: [1] | [2] | [3] | [4] | [5] | [6] | [7] | [8] | [9]

CCC(=O)OCCc1ccccc1
inactive: [1] | [2] | [3] | [4] | [5] | [6] | [7] | [8] | [9]

CCCCCCCOC(=O)c1ccccc1C(=O)OCCCCCCC
inactive: [1] | [2] | [3] | [4] | [5] | [6] | [7] | [8] | [9]

OCC(F)(F)C(F)(F)C(F)(F)C(F)(F)C(F)(F)C(F)F
inactive: [1] | [2] | [3] | [4] | [6] | [7] | [8] | [9]
active: [5] 6.1 µM

CCCCCCS
inactive: [1] | [2] | [3] | [4] | [6] | [7] | [8] | [9]

CC/C=C\CCOC(C)=O
inactive: [1] | [2] | [3] | [4] | [5] | [6] | [7] | [8] | [9]

O=C(O)C(F)(F)C(F)(F)C(F)F
inactive: [1] | [2] | [3] | [4] | [5] | [6] | [7] | [8] | [9]

O=C(CC(=O)C(F)(F)C(F)(F)F)C(F)(F)F
inactive: [1] | [2] | [3] | [4] | [6] | [7] | [8] | [9]

CC(C)(C)C(=O)CC(=O)C(F)(F)C(F)(F)C(F)(F)F
inactive: [1] | [2] | [3] | [4] | [5] | [6] | [7] | [8] | [9]

FC(F)(F)C(F)(F)C(F)(F)CI
inactive: [1] | [2] | [3] | [4] | [6] | [7] | [8] | [9]

CC(C)c1ccccc1N
active: [8] 152 µM
inactive: [1] | [2] | [3] | [4] | [6] | [7] | [9]

Nc1ccc(S(=O)(=O)Nc2nccs2)cc1
inactive: [1] | [2] | [3] | [4] | [5] | [6] | [7] | [8] | [9]

Cc1cc(C)cc(O)c1
inactive: [1] | [2] | [3] | [4] | [6] | [7] | [8] | [9]

C=C(C)C(=O)OCC(F)(F)C(F)(F)C(F)(F)F
inactive: [1] | [2] | [3] | [4] | [6] | [7] | [8] | [9]

COC(OC(C)=O)c1ccccc1 (stereo not given)
inactive: [1] | [2] | [3] | [4] | [5] | [6] | [7] | [8] | [9]

CC/C=C\CCOC(=O)c1ccccc1
inactive: [1] | [2] | [3] | [4] | [5] | [6] | [7] | [8] | [9]

Cc1ccc(S(=O)(=O)NCl)cc1
inactive: [1] | [2] | [3] | [4] | [5] | [6] | [7] | [8] | [9]

C(=C(c1ccccc1)c1ccccc1)c1ccccc1
active: [5] 0.0294 µM
inactive: [1] | [2] | [3] | [4] | [6] | [7] | [8] | [9]

CCc1c(Br)c(Br)c(Br)c(Br)c1Br
inactive: [1] | [2] | [3] | [4] | [5] | [6] | [7] | [8] | [9]

FC(F)(F)C(F)(F)C(F)(F)C(F)(F)C(F)(F)C(F)(F)CC1CO1 (stereo not given)
inactive: [1] | [2] | [3] | [4] | [5] | [6] | [7] | [8] | [9]

CN(C)Cc1ccccc1O
inactive: [1] | [2] | [3] | [4] | [6] | [7] | [8] | [9]

CC(=O)Nc1ccc(N=Nc2cc(C)ccc2O)cc1
inactive: [1] | [2] | [3] | [4] | [5] | [6] | [7] | [8] | [9]
